Source: PubChem BioAssay
BAZ2B inh: qHTS Assay for Inhibitors of BAZ2B; Bromodomain adjacent to zinc finger domain protein 2B (Homo sapiens), Q9UIF8; AlphaScreen BAZ2B-H3K14Ac peptide displacement; Potency, µM (highest dose often 114 µM), without a hit: at the highest dose activity change, negative = inhibition, most hits filed as inhibitors; 360,000 tested, 4.4% active; also: potency is read from the fitted curve at half-maximal effect; % is scaled to controls: 0 for no effect and ±100 for the full control effect; nearly all actives have a fitted effect of over 60% in size
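Inhibition is scored as reduced AlphaScreen emission. The BAZ2B/b-H3(5-23)K14Ac complex (50 nM each) in PBS pH 7.4, 0.01% Tween-20 meets compound (up to 110 uM) for 30 min at RT before bead addition.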
JMJD2A Tudor inh: qHTS Assay for Inhibitors of JMJD2A-Tudor Domain; 390,000 tested, 4.4% active; Lysine-specific demethylase 4A (Homo sapiens), O75164; AlphaScreen JMJD2A-Tudor / H3K4me3 peptide binding; Potency, µM (series often up to 114 µM), inactives show top-dose activity change, negative = inhibition, actives largely listed as inhibitors; also: potency is read from the fitted curve at half-maximal effect; % is scaled to controls: 0 for no effect and ±100 for the full control effect; nearly all actives have a fitted effect of over 50% in size
Target sequence (O75164 whole entry, looked up, the tested form may be a part): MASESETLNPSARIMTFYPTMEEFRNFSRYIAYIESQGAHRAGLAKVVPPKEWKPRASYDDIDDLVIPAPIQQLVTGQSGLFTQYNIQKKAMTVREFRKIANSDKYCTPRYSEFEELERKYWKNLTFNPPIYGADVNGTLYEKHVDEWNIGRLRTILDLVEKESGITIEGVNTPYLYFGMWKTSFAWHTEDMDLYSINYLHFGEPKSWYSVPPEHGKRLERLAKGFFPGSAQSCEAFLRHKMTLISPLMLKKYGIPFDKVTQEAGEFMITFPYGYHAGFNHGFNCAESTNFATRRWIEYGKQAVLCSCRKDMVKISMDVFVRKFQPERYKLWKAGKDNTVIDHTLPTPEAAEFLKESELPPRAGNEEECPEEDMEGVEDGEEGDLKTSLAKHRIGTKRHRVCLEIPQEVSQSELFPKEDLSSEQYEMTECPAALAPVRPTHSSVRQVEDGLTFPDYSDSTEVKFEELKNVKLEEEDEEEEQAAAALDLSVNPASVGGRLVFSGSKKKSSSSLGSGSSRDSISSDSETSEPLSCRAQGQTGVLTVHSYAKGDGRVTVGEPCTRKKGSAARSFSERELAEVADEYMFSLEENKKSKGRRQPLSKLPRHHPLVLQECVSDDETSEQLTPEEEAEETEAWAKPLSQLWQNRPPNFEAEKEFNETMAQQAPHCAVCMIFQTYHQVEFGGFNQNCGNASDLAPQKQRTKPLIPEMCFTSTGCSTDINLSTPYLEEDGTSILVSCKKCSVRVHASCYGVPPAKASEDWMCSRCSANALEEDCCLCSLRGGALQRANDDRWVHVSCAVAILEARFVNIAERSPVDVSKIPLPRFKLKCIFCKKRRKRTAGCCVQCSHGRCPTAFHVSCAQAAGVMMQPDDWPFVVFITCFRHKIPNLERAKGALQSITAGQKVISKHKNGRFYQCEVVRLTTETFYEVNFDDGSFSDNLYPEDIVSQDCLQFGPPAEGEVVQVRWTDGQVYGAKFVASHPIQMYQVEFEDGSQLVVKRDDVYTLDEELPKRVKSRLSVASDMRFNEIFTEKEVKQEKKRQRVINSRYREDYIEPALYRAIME
PLK1 PBD block: qHTS for Inhibitors of PLK1-PDB (polo-like kinase 1 - polo-box domain): Primary Screen | Plk1 PBD binding of FITC phosphopeptide, fluorescence polarization | AID 720504, 2013 | Potency, µM, for the others: max response, negative = inhibition, most hits filed as inhibitors | Serine/threonine-protein kinase PLK1 (Homo sapiens), P53350 | 360,000 tested, 2.8% active; also: potency is read from the fitted curve at half-maximal effect; series mostly up to about 57 µM; % is scaled to controls: 0 for no effect and ±100 for the full control effect; nearly all actives have a fitted effect of over 65% in size
PI5P4Ka inh: qHTS for Inhibitors of phosphatidylinositol 5-phosphate 4-kinase (PI5P4K); AID 652105, 2013; max response, %; PI5P4Kalpha enzyme, ADP-Glo luminescence, 60 min; active compounds read low; 330,000 tested, 1.2% active; active = max response of -50% or lower; inconclusive = between -30% and -50%; inactive = -30% or higher; also: value at the top dose of about 77 µM; % is scaled to controls: 0 for no effect and ±100 for the full control effect
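qHTS, 1536-well: enzyme/substrate mix, compound by pin tool, 5 microM ATP final; RT 60 min; ADP-Glo reagents 1 (45 min) then 2 (30 min); luminescence.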
G9a block: qHTS Assay for Inhibitors of Histone Lysine Methyltransferase G9a; Potency, µM (titrated, usually from 102 µM), without a hit: at the top dose activity, negative = inhibition, actives largely listed as inhibitors; G9a H3K9 monomethylation, AlphaScreen, 2 h; Histone-lysine N-methyltransferase EHMT2 (Homo sapiens), Q96KQ7; AID 504332, 2011; 350,000 tested, 8.8% active; also: potency is read from the fitted curve at half-maximal effect; % is scaled to controls: 0 for no effect and ±100 for the full control effect; nearly all actives have a fitted effect of over 75% in size
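Chemiluminescent proximity detection of H3K9 monomethylation, read after 10 min bead incubation in the dark. Reaction: 20 nM G9a, 500 nM biotin-H3K9 peptide, 20 uM SAM cofactor, 2 h, room temperature, following 15 min enzyme-compound preincubation.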
HP1b binding inh: HTS for Inhibitors of HP1-beta Chromodomain Interactions with Methylated Histone Tails. Chromobox protein homolog 1 (Homo sapiens), P83916. AlphaScreen HP1-beta / biotin-H3K9me3 peptide binding. Potency, µM (titrated, usually from 114 µM), inactives show at the highest dose activity change, negative = inhibition, most hits filed as inhibitors. 390,000 tested, 0.56% active; also: potency is read from the fitted curve at half-maximal effect; nearly all actives have a fitted effect of over 70% in size
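HP1-beta protein (50 nM final) preincubated 30 min at room temperature with biotinylated H3(1-18)K9me3 peptide (50 nM) in PBS pH 7.4, 0.01% Tween-20, then compound added for 30 min. AlphaScreen streptavidin donor/nickel chelate acceptor beads (10 ug/mL final), 30 min dark, luminescence read.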
* marks the source's active call; other numbers are inactive results; u = inconclusive; x = not tested or not shown; [ ] = remark or other dose. This is a sample that favours compounds with a hit; in the whole collection about 12% have one here. Unless noted, calls follow the shape of the dose curve; as a rule, active = well fitted curve in the direction sought with a large enough effect; inconclusive = small, poorly fitted or top-dose-only effect, or another doubt; inactive = no such curve, though single readings can be large; an effect the other way counts as inactive or inconclusive.

SMILES | BAZ2B inh | JMJD2A Tudor inh | PLK1 PBD block | PI5P4Ka inh | G9a block | HP1b binding inh
CN(C)NC(=S)Nc1cccc(Cl)c1 | -4% | -20% | -12% | 1 | -4% | 15%
COc1ccccc1CN(Cc1cccnc1)S(=O)(=O)c1ccc(-n2cnnn2)c(OC)c1 | -1% | -11% | 1% | 1 | 8% | -7%
COC(=O)c1c(NC(C)=O)sc2c1CCCCC2 | u | -12% | u | 11 | 8.9µM* | -13%
CC1CN(CC(O)COC(c2ccccc2)c2ccccc2)CC(C)O1 (stereo not drawn) | 56µM* | 0.89µM* | -9% | -5 | 35µM* | u
CC(=O)Nc1ccc(-c2ccnc3c2CC(C)(C(=O)Nc2cccc(C(F)(F)F)c2)O3)cc1 (stereo not drawn) | x | x | -3% | -8 | x | x
O=C1c2ccccc2C(=O)C12OC2c1cccc2ccccc12 (stereo not drawn) | 1% | -24% | u | -17 | 6.3µM* | 12%
CCCCC(=O)Nc1cc(-c2cn3cccnc3n2)ccc1C | 2% | -23% | x | x | 5%[59 µM] | 18%[57 µM]
O=C(O)c1cc(-c2ccccc2)n[nH]1 | 8% | -6% | x | x | 13%[59 µM] | 50%
Cc1cc(C#N)c(C)n1-c1cc(S(=O)(=O)N2CCOCC2)ccc1N1CCCC1 | -37% | u | 21µM* | u | 6.3µM* | -63%
CCC(=O)Nc1ccc(N2CCC(C)CC2)cc1 | -7% | -16% | -6% | -9 | 8.9µM* | 25%
O=C1c2ccccc2C(Nc2ccc3c(c2)OCCO3)N1c1ccccn1 (stereo not drawn) | u | u | -13% | 1 | -42%[59 µM] | -25%
Cc1[nH]n(-c2ccccc2)c(=O)c1N=Nc1ccc(F)cc1 | 4.5µM* | u | 1% | 0 | 4.5µM* | -20%
COc1cc(C2C3=C(CC(C)(C)CC3=O)N(C)C3=C2C(=O)CC(C)(C)C3)cc(Br)c1O | 12% | -10% | 2% | -3 | 71µM* | 49%
Cc1ccc(NC(=S)NNS(=O)(=O)c2ccc3ccccc3c2)cc1Cl | -6% | u | 19µM* | -27 | 13% | u
O=C(O)CN1C(=O)C=CC1=O | x | x | u | -15 | x | x
O=S(=O)(c1ccc(S(=O)(=O)N2CCCC2)cc1)N1CCCCC1 | -10% | -6% | 2% | 3 | -21% | 11%
O=S(=O)(Nc1cccc(Cl)c1)c1ccc2oc(=S)[nH]c2c1 | x | 20µM* | 34µM* | -23 | 25µM* | -15%
Cc1c(Cl)cccc1NC(=O)C(=O)NCC(c1cccnc1)N1CCN(c2ccccc2)CC1 (stereo not drawn) | 7% | -15% | x | x | 5%[59 µM] | 35%
C=CCOc1cccc(C2C(C(=O)c3ccc(C)o3)=C(O)C(=O)N2CCN(C)C)c1 (stereo not drawn) | -26% | u | -12% | -1 | 45µM* | 55%
O=[N+]([O-])c1ccc2nc(-c3ccncc3)[nH]c2c1 | -1% | -6% | -1% | 4 | u | 51%
COc1ccc(OC)c(CCNC(=O)CCc2nnc3ccc(N4CCCCC4)nn23)c1 | -35% | -15% | 2% | 2 | -16% | 17%
COc1cc(C(=O)Nc2nc(C)c(Cc3ccc4c(c3)OCO4)s2)cc(OC)c1OC | -35% | u | 9.5µM* | -14 | 4µM* | u
CC1(C)Cc2ccccc2C(NNC(=O)c2ccccn2)=N1 | 32µM* | 45µM* | -5% | 3 | 12%[59 µM] | 27%
CN(C)c1ccc(-c2cc[nH]c(=O)c2N)cc1 | x | 20µM* | x | x | x | x
CCc1ccc(NC(=O)CSc2nc3ncc(Br)cc3[nH]2)cc1 | -4%[57.1 µM] | -16% | -4% | 9 | -24% | 47%
SMILES | BAZ2B inh | JMJD2A Tudor inh | PLK1 PBD block | PI5P4Ka inh | G9a block | HP1b binding inh
COc1ccc(C(=O)C=Cc2cccs2)c(O)c1 | x | 45µM* | -3% | 12 | x | u
Nc1nnc(SCCCC(=O)c2ccccc2)s1 | -5% | -5% | -21% | 3 | 16% | 34%
COc1ccc(C)cc1NCc1ccc([N+](=O)[O-])cc1 | 40µM* | 50µM* | -1% | 7 | -1%[0.501 µM] | u
COc1ccc(N2CCN(C(=O)c3ccccc3NS(=O)(=O)c3ccc(C)cc3)CC2)cc1 | u | u | -2% | 1 | 50µM* | -19%
CCC(C)NC(=O)Cn1c(=O)c2cccn2c2ccc(F)cc21 (stereo not drawn) | -7% | -13% | x | x | -19%[59 µM] | 22%
O=CN/C=C/c1cc(O)ccc1O | 79µM* | 3.2µM* | u | -64* | 1.4µM* | u
CCOC(=O)C1CCN(CC(=O)Nc2ccc(OC)c(Cl)c2)CC1 | 50µM* | 2.8µM* | -12% | -5 | 10µM* | u
Clc1ccc(OCCCN2CCc3ccccc3C2)c(Br)c1 | 26% | 16% | 0% | 27 | -129% | 92%
CSCCOC(=O)COc1ccc(/C=N/NC(=O)c2nn(C)cc2Cl)cc1 | -5% | -1% | 0% | -3 | 40µM* | 26%
N#C/C(=N\Nc1cccc([N+](=O)[O-])c1)C(=O)c1ccc(Br)cc1 | 40µM* | 40µM* | 30µM* | -13 | 45µM* | u
O=C(O)CN1C(=O)/C(=C/c2ccsc2)SC1=S | 79µM* | -12% | -4% | -14 | 32µM* | 23%
O=C1c2ccccc2C(=O)N1Nc1ccccc1 | 8% | -10% | -17% | -6 | 0%[0.0925 µM] | 27%
N#Cc1c(/N=C/c2ccc(Br)s2)sc2c1CCC2 | -31% | -20%[57.1 µM] | u | -25 | u | -23%
CC(=O)[C@@H]1[C@@H]2C(=O)N(c3ccc(F)c(Cl)c3)C(=O)[C@@H]2C2c3ccccc3C=CN21 (stereo partly drawn) | -6% | x | x | x | 6.3µM* | x
Cc1c(C(=O)N2CCN(C3CCS(=O)(=O)C3)CC2)oc2c(F)cccc12 (stereo not drawn) | 0% | -26% | -6% | u | -25%[59 µM] | 54%
CN(CC(=O)Nc1ccc(F)c(F)c1F)C(=O)c1n[nH]c(=O)c2ccccc12 | x | -11% | -2% | 1 | x | 33%
Cc1cccc(-c2noc(-c3ccc(N4CCN(C)CC4)c([N+](=O)[O-])c3)n2)c1 | -1% | -10% | x | x | -27%[59 µM] | 51%
O=C1/C(=C/c2ccccc2)CCCc2ccccc21 | 86% | 100µM* | -18% | 11 | 8%[59 µM] | 116%
COC(=O)c1ccccc1NC(=O)c1ccc(-c2nc(COc3ccccc3)c(C)o2)cc1 | -27% | -7% | x | x | -26%[59 µM] | 31%
O=C1CN(C(=O)COc2ccc(Cl)cc2)C(c2ccccc2)c2cc(Br)ccc2N1 (stereo not drawn) | -16% | -25% | x | x | -32%[59 µM] | 24%
